# Assay results reported in PubChem BioAssay (NCATS).
# Where “and” joins values, the source holds several entries; their conditions need not be identical. Equal entries are not always repeated. Results filed as inconclusive are left out. Unmarked numbers belong to inactive results. Calls of active or inactive are those of the source. The call rests on the fitted dose curve; in most records, active means well fitted curve in the direction sought with a large enough effect; inconclusive means small, poorly fitted or top-dose-only effect, or another doubt; inactive means no such curve, though single readings can be large; an effect the other way counts as inactive or inconclusive.
# Experiments:
# [1] = molecular target: Cellular tumor antigen p53 (Homo sapiens) (UniProt P04637); experiment: Primary qHTS for small molecule compounds that upregulate eGFP-tagged delta133p53alpha (in N-terminal) cells. (AID 2060322); conditions: NCI-H358 eGFP-delta133p53alpha fluorescence, 24 h; activation: hits give high values; further: nearly all actives have a fitted effect of over 75% in size; further: potency means the concentration at half of the fitted maximal effect;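 on activation: cells pre-induced with doxycycline then dosed without doxycycline; series mostly up to about 56 µM; 0% = DMSO vehicle and 100% = reference activator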
# How it was run: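 NCI-H358 cells pre-induced 24 h with 10 ng/ml doxycycline for eGFP-delta133p53alpha, plated dox-free and exposed 24 h at 37C to titrated compounds. Fixed, Hoechst-stained; gated GFP peak intensity by laser scanning cytometry, normalized to DMSO (0%) and 57.5 uM 5-azacytidine (100%).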
# [2] = molecular target: Retinaldehyde dehydrogenase 3 (Homo sapiens) (UniProt P47895); experiment: qHTS for Inhibitors of the Aldehyde Dehydrogenase Family (ALDH1A3) Primary screen (AID 2061315);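 further: plate controls were DMSO vehicle for no effect and reference inhibitor for full effect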
# [3] = molecular target: Aldehyde dehydrogenase, mitochondrial (Homo sapiens) (UniProt P05091); experiment: qHTS for Inhibitors of the Aldehyde Dehydrogenase Family (ALDH2) Primary screen (AID 2061308);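 further: plate controls were vehicle for no effect and reference inhibitor for full effect; nearly all actives have a fitted effect of over 55% in size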
# [4] = BET inhibitor-based combinations targeting novel dependencies in MECOM-rearranged (r) AML: SET-2 cell line (AID 2202231); conditions: SET-2 AML cells viability, CellTiter-Glo luminescence, 48 h; viability: hits give low values, concentration not given here; further: nearly all actives have a fitted effect of over 35% in size; further: potency means the concentration at half of the fitted maximal effect;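 on viability: plate controls were DMSO treated cells for no effect and wells without cells for full effect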
# How it was run: (§1)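 Here, 11-point titrations of each agent were applied to 500 seeded cells and incubated 48 hr; CellTiter-Glo signal, scaled against DMSO and empty wells, was integrated as AUC, then Z-scored within the individual line.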
# [5] = BET inhibitor-based combinations targeting novel dependencies in MECOM-rearranged (r) AML: MV-4-11 cell line (AID 2202233); further: nearly all actives have a fitted effect of over 45% in size; further: potency means the concentration at half of the fitted maximal effect
# How it was run: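 Normalized to DMSO and empty-well controls, the luminescence data from CellTiter-Glo after 48 hr drug exposure were fitted across 11 concentrations. Reported metrics are area under the dose-response curve and its Z-transformed form.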
# [6] = BET inhibitor-based combinations targeting novel dependencies in MECOM-rearranged (r) AML: AML-194 cell line (AID 2202237;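 further: plate controls were vehicle wells for no effect and wells without cells for full effect; nearly all actives have a fitted effect of over 40% in size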)
# How it was run: as §1
# [7] = BET inhibitor-based combinations targeting novel dependencies in MECOM-rearranged (r) AML: OCI-AML3 cell line (AID 2202232); conditions: Potency: OCI-AML3 viability; further: nearly all actives have a fitted effect of over 35% in size; further: potency means the concentration at half of the fitted maximal effect
# How it was run: as §1
# [8] = molecular target: Retinaldehyde dehydrogenase 3 (Homo sapiens) (UniProt P47895); experiment: qHTS for Inhibitors of the Aldehyde Dehydrogenase Family (ALDH1A3) Confirmatory screens (AID 2061311); further: potency means the concentration at half of the fitted maximal effect; nearly all actives have a fitted effect of over 60% in size
# [9] = molecular target: Aldehyde dehydrogenase 1A1 (Homo sapiens) (UniProt P00352); experiment: qHTS for Inhibitors of the Aldehyde Dehydrogenase Family (ALDH1A1) Confirmatory screens (AID 2061316); further: potency means the concentration at half of the fitted maximal effect; nearly all actives have a fitted effect of over 65% in size
# Chain of Cellular tumor antigen p53 (Homo sapiens) (P04637 whole entry, looked up): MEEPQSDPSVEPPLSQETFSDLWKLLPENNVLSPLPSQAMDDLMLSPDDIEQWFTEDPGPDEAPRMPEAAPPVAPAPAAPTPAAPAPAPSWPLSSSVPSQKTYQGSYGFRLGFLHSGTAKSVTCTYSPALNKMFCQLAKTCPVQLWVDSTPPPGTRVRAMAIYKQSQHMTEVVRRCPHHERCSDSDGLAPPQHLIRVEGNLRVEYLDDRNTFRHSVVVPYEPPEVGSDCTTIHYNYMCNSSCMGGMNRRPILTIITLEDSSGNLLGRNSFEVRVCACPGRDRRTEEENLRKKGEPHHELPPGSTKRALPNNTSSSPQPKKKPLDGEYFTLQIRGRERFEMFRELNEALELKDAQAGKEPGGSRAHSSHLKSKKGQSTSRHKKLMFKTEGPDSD
structure (smiles),measurement,setting,value
C=C1[C@@]23C(=O)O[C@H](C)[C@]24O[C@@]2(C(=C)[C@]5(C=CC(=O)OC5(C)C)CC[C@]32C)[C@H](O)[C@@]1(C)OC4=O,activation,[1],13%
same,Potency,[2],inactive
O=C(O)CNC(=O)c1c(O)c2ccccc2n(Cc2ccccc2)c1=O,activation,[1],-9.57% and 9.82%
same,Potency,[3],inactive
same,Potency,[2],inactive
same,viability,[4],107%
same,Potency,[5],inactive
same,Potency,[6],inactive
COc1cccc2c1C(=O)c1c(O)c3c(c(O)c1C2=O)C[C@@](O)(C(=O)CO)CC3OC1CC(N2CCOC(OC)C2)C(O)C(C)O1 (some centres undefined),Potency,[1],0.0276 µM (active)
same,Potency,[4],0.0033 µM (active)
same,Potency,[7],0.0047 µM (active)
Oc1ccc2c(c1)C13CCCC[C@H]1[C@@H](C2)N(CC1CCC1)CC3,activation,[1],12.3%
same,Potency,[3],inactive
same,Potency,[2],inactive
C/C=C(\C)C(=O)OC1CC2C(CC=C3CC(OC4CC(OC)C(OC5CC(OC)C(OC6OC(C)C(OC7OC(CO)C(O)C(O)C7O)C(OC)C6O)C(C)O5)C(C)O4)CCC32C)C2(O)CCC(C(C)=O)C12C (centres undefined),activation,[1],-6.25%
same,Potency,[3],inactive
same,Potency,[2],inactive
COc1ccc2c(c[n+](C)c3c4cc5c(cc4ccc23)OCO5)c1OC,Potency,[1],43.2 µM (active)
same,Potency,[8],7.12 µM (active)
same,Potency,[9],6.34 µM (active)
same,Potency,[5],5.25 µM (active)
COC(=O)C1(C)CCC(=O)C2(C)c3c(O)cc(C(C)C)cc3C(O)C(OC(C)=O)C12 (centres undefined),activation,[1],22.9%
same,Potency,[3],inactive
same,Potency,[2],inactive
NC(=O)[C@@H](CC1CC1)[C@@H](CCC(F)(F)F)C(=O)N[C@H]1N=C(c2ccccc2)c2cccc(F)c2NC1=O,activation,[1],-1.79%
same,Potency,[3],inactive
same,Potency,[2],inactive
same,viability,[4],117%
same,Potency,[7],inactive
